The source made the active and inactive calls. Entries that show only a call come without a potency. The call rests on the fitted dose curve; in most records, active means well fitted curve in the direction sought with a large enough effect; inactive means no such curve, though single readings can be large or run the other way.
Biological target: Uracil-DNA glycosylase (Escherichia coli (strain K12)) (UniProt P12295)
Assay: Confirmatory (Round 2) qHTS assay for inhibitors of Activation Induced Cytidine Deaminase (AID): UDG counterscreen signal
Conditions: FRET fluorescence, 4 h; series mostly up to 78.4 µM
Source text: Assay Provider (PI) Patricia Gearhart Ph.D. National Institute on Aging National Institute of Health (NIH), Bethesda, MD Assay Provider (PI) Rahul Kohli Ph.D. Perelman School of Medicine University of Pennsylvania, Philadelphia, PA Activation-Induced Deaminase (AID) is a cytosine deaminase which converts cytosine into uracil within stretches of ssDNA. The presence of uracil in DNA initiates a cascade of mutagenic DNA repair to introduce point mutations and DNA double strand breaks. Specific targeting of AID to the immunoglobulin heavy chain loci (Igh) promotes mutagenesis in the antibody variable region for somatic hypermutation (SHM) or switch regions leading to class switch recombination (CSR). However, AID also plays a role in accumulating unnecessary mutations across the genome. Mis-targeting of AID results in the initiation of tumor development and leads to greater drug resistance among cancer cells when continually expressed. To identify an AID inhibitor, a small molecule library will be screened in collaboration with NCATS core facility at NIH. To confirm biological function, inhibitors will be examined in an in vitro murine B-cell activation assay and subsequent secondary validation screens. Top molecules will be further screened to identify inhibitory efficacy against a wild type primary splenocytes assay. Using these approaches, we hope to identify a small molecule with great efficacy and low toxicity for use as a molecular probe to further characterize AID's intricacies, or even as a therapeutic. A FRET based analysis of cytosine deamination, was developed to identify potential inhibitors of AID catalytic activity. This screen has two signal output, Read 1 evaluates the AID inhibition response. The second readout (Read 2) evaluates UDG response and is uses as a counterscreen to exclude false positive inhibitors. Inhibition in AID and inactivity in the UDG signal is the desired outcome for this assay.
PROTOCOL TABLE SEQUENCE No. (e.g., 1, 2, 3, etc.); PARAMETER (e.g., Cells, Incubation, Reagent, etc.); VALUE; DESCRIPTION 1a; Reagent; 3 uL; [4/3x] 1 uM AID/2.67 U/mL UDG 1b; Reagent; 3 uL; 2 U/mL UDG 1c; Reagent; 3 uL; 1 uM AID 2a; Compound; 46 nL; Follow-up plates (0.64 uM - 10 mM) 2b; Control; 46 nL; ATA ([…] - 10 mM) 3; Time; 10 min; incubation at room temperature 4; Reagents; 1 uL; [4x] 250 nM DJC20 / 250 nM DJC23 [Substrate] 5; Time; 4 hr; incubation at room temperature 6; Reagent; 4 uL; [2x] 250 mM NaOH 7; Time; 15 sec; centrifuge at 1000 rpm 8; Time; 30 min; incubation at room temperature 9a; Detection; fluorescence (Read 1: AID); EnVision (PerkinElmer) plate reader, 540 excitation and 590 emission filters 9b; Detection; fluorescence (Read 2: UDG); EnVision (PerkinElmer) plate reader, 560 excitation and 665 emission filters NOTES (numbers refer to sequence above) 1a; Reagents were dispensed in a medium-binding black solid-bottom Greiner plates (789176F) using a BioRptr liquid dispenser. Dispense 3 uL of [4/3x] 1 uM AID (provided by Kohli lab) and [4/3x] 2 U/mL UDG (NEB M0280L) into columns 1, 2, 5 to 48. 1b; Dispense 3 uL of [4/3x] 2 U/mL UDG into column 3. 1c; Dispense 3 uL of [4/3x] 1 uM AID into column 4. 2a; Compound (7-points [uM]: 0.64; 3.2; 16; 80; 400; 2,000; 10,000; […]) double pin-transferred (Dip Factor = 2) using the Kalypsys (Wako USA) pintool equipped with a 1536 pinhead for a final concentration range of 7.32 nM - 114 uM. 2b; 10 mM Aurintricarboxylic Acid (Sigma A1895) (ATA, 8-point, n = 2, 1:2.5 dilution in column 2) double pin-transferred (Dip Factor = 2) using the Kalypsys (Wako USA) pintool equipped with a 1536 pinhead for a [final] range of 186 nM - 114 uM. 3; Room temperature incubation. 4; Dispense 1 uL of substrate mixture from the Kohli lab [4x] […] DJC20 and [4x] 250 nM DJC23 into columns 1 to 48 . 5; Room temperature incubation. 6; Dispense 4 uL of substrate mixture [2x] 250 mM NaOH into columns 1 to 48. 7; Centrifugation step to remove bubbles. […]

Row | SMILES | Potency
1 | O=c1cc2nc(-c3ccccc3)nc(SCCN3CCC(F)(F)CC3)n2[nH]1 | inactive
2 | O=c1cc2nc(-c3ccccc3)nc(SCCCn3ccnc3)n2[nH]1 | inactive
3 | O=C(O)C1=CC(=C(c2ccc(O)c(C(=O)O)c2)c2ccc(O)c(C(=O)O)c2)C=CC1=O | 31.6 µM (active)
4 | CC(C)c1ccc2c(c1)c(SC(C)(C)C)c(CC(C)(C)C(=O)O)n2Cc1ccc(Cl)cc1 | inactive
5 | Cn1ccnc1CCSc1nc(-c2ccccc2)nc2cc(=O)[nH]n12 | inactive
6 | COc1ccccc1OCCSc1nc(-c2ccc(C(C)(C)C)cc2)nc2cc(=O)[nH]n12 | inactive
7 | CN1CCN(CCCSc2nc(-c3ccccc3)nc3cc(=O)[nH]n23)CC1 | inactive
8 | Cc1noc(C)c1CCSc1nc(-c2ccccc2)nc2cc(=O)[nH]n12 | inactive
9 | O=c1cc2nc(-c3ccccc3)nc(SCCOCCOc3ccccc3)n2[nH]1 | inactive
10 | O=c1cc2nc(-c3ccccc3)nc(SCCCc3ccncc3)n2[nH]1 | inactive

Reference: PubChem BioAssay AID1347432 (National Center for Advancing Translational Sciences (NCATS), 2020)
